Out of some 290,000 compounds screened, about 3,000 (1%) were called active. Shown is part of a subset that was picked to be rich in actives. A number with no mark means an inactive call. No stated cut-off is given here; in the data, active means inhibition mostly above about 36% (no sharp cut-off); inactive means mostly below about 34%.
assay: inhibition of NOD1-driven NF-kB reporter – cell-based, luminescence, uHTS, primary screen (AID 1578); conditions: NOD1-driven NF-kB luciferase reporter cells, at 4 µM, active compounds read high;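 further: HEK-293T reporter cells stimulated with the NOD1 agonist gamma-tri-DAP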

First: CC(C)OC1(c2ccccc2)OC(=O)c2ccccc21 (stereo unspecified)
Second: CC(=O)n1c2ccccc2c2ccccc21
The inhibition of the first is higher: 13.3% for the first, 11.7% for the second.

Going from `Cc1ccc(C(=O)n2c3ccccc3c3ccccc32)cc1` to `Nc1nc2ccccc2n1C(=O)c1ccccc1`, the inhibition falls from 7.1% to -26.6%.

Going from `COc1ccc(C(=O)n2c(N)nc3ccccc32)cc1OC` to `Cc1cc(Cl)n2c(nc3ccccc32)c1C#N`, the inhibition rises from -61.2% to -29.7%.

Going from `O=C(CC1C(=O)NCCN1Cc1ccc(-c2ccccc2)cc1)NCCCn1cccn1` (stereo unspecified) to `O=S(=O)(/N=C(/Nc1ccccn1)c1ccccc1)c1ccccc1`, the inhibition rises from -27.9% to 5.7%.

First: CNC(=O)COC(=O)[C@@H](Nc1ccc(S(=O)(=O)N2CCOCC2)cc1[N+](=O)[O-])C(C)C
Second: O=S(=O)(/N=C(/Nc1cc(N2CCOCC2)ncn1)c1ccccc1)c1ccccc1
The inhibition of the first is lower: -8.1% for the first, 0.2% for the second.

First: Cc1ccc(C(=O)Nc2ncn[nH]2)cc1
Second: Cc1ccccc1C(=O)Nc1ccccn1
The inhibition of the first is lower: -32.8% for the first, -7.2% for the second.

Compared with `CCOc1ccc(-c2[nH]ncc2Oc2cccc(OC)c2)c(O)c1`, `CCCCOc1ccc(-c2[nH]ncc2C=O)cc1` is lower in inhibition: 10.8% for the first, -46% for the second.

Going from `CCCCc1c(C)c(C#N)c2nc3ccccc3n2c1NCCN(C)C` to `CCc1c(C)c(C#N)c2nc3ccccc3n2c1N(C)C`, the inhibition rises from -4.5% to 2%.

First: CCc1c(C)c(C#N)c2nc3ccccc3n2c1Cl
Second: CCCCCc1c(C)c(C#N)c2nc3ccccc3n2c1-n1ccnc1C
The inhibition of the first is higher: 62.6% for the first, 15.8% for the second.

Going from `N#Cc1c(-c2ccccc2)c(C#N)c2nc3ccccc3n2c1N` to `c1ccc(-c2nn3c(-c4ccccc4)nnc3s2)cc1`, the inhibition falls from 37.8% to -69.4%.

Going from `CC(C)(C)C1=C(C#N)C(c2cccnc2)C(C#N)=C(N)O1` (stereo unspecified) to `CC(C)(C)n1nc(-c2ccc(Cl)cc2)c2c(N)ncnc21`, the inhibition rises from 19.8% to 54.6%.

Compared with `COc1ccc2nc(NC(=O)c3cccs3)sc2c1`, `CC(=O)Nc1ncnc2c1c(-c1ccc(Cl)cc1)nn2C(C)(C)C` is higher in inhibition: -15.7% for the first, 39.6% for the second.

First: CCOc1ccc(OCC)c(N=c2oc3c(C)ncc(CO)c3cc2C(N)=O)c1
Second: CSc1nnc(CNS(=O)(=O)c2ccc(Cl)cc2)n1C
The inhibition of the first is higher: 23.3% for the first, -7.4% for the second.

With `Cc1ccc(C(=O)n2c(N)nc3ccccc32)cc1` the inhibition was 41.2% (active).
With `Nc1ccc(C(=O)n2c3ccccc3c3ccccc32)cc1` the inhibition was 75.2% (active).
With `CCCCc1c(C)c(C#N)c2nc3ccccc3n2c1Cl` the inhibition was 101% (active).
In the case of `CC(=O)N(C(C)=O)c1ncnc2c1c(-c1ccc(Cl)cc1)nn2C(C)(C)C`, the inhibition is reported as 71.2% (active).
For `COc1cc(N/C(=N/S(=O)(=O)c2ccccc2)c2ccccc2)ncn1`, the inhibition was 48.5% (active).

From PubChem BioAssay AID1578 (Sanford-Burnham Center for Chemical Genomics, 2009)
